Assay outcomes: PubChem, National Center for Advancing Translational Sciences (NCATS)
Pf growth 96h: P. falciparum growth inhibition at 96 hours. P. falciparum luciferase reporter growth, 96 h. AID 504834. actives 6.9% (n = 320,000). Potency, µM (doses to about 28.7 µM), for the others: at the top dose activity change, negative = inhibition, actives largely listed as inhibitors; also: potency is read from the fitted curve at half-maximal effect; % is scaled to controls: 0 for no effect and ±100 for the full control effect
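P. falciparum expressing integrated firefly luciferase grown in erythrocytes (2% hematocrit, 0.05% parasitemia final) with compounds for 96 hours at 37 C, 5% CO2. Growth inhibition read as loss of luminescence after adding luciferase detection reagent.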
NS1 inh: influenza NS1 inhibition. Potency, µM (titrated, usually from 46.1 µM), inactives show at the top dose activity, positive = more growth. actives 0.4% (n = 270,000); calls by dose curve; also: potency is read from the fitted curve at half-maximal effect; actives are rising curves; nearly all actives have a fitted effect of over 50% in size
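A cell-based growth assay was used: compounds that relieve NS1-induced slow growth of budding yeast raise OD600. Assay medium was yeast nitrogen base with ammonium sulphate and -URA supplement, pH 6.0, with 2% galactose.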
CHX counter: counter-screen hit for Shiga toxin inhibitors, cycloheximide | cell reporter, cycloheximide protein synthesis inhibition counterscreen | max response, % | actives 12% (n = 300,000) | AID 2314; in the data active = max response mostly above about 13%, no sharp cut-off; inactive = mostly below about 14%; also: read at 38.3 µM for the half of the compounds with a filed dose; 0% is about no effect
Pf growth 48h: P. falciparum growth inhibition at 48 hours (one generation); AID 504832; Potency, µM (series often up to 28.7 µM), inactives show at the highest dose activity change, negative = inhibition, usual class: inhibitors; P. falciparum luciferase growth in erythrocytes, 48 h; actives 5.9% (n = 310,000); also: potency is read from the fitted curve at half-maximal effect; % is scaled to controls: 0 for no effect and ±100 for the full control effect
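Read-out is firefly luciferase luminescence from an integrated reporter in P. falciparum, so falling signal marks reduced parasite growth. Infected erythrocytes were at 2% hematocrit and 0.1% parasitemia (final) in Albumax-supplemented RPMI 1640.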
Shiga inhibitor: blocks Shiga toxin action in Vero cells | actives 9.2% (n = 290,000) | Vero cells, Shiga toxin protein synthesis inhibition reporter | inhibition, % at 38.7 µM; in the data active = inhibition mostly above about 28%, no sharp cut-off; inactive = mostly below about 43%; also: 0% is about no effect
FBPA Giardia inh: Giardia lamblia aldolase inhibition | Potency, µM (top dose mostly 59.6 µM), inactives show at the top dose activity, negative = inhibition, hits mostly inhibitors | actives 0.71% (n = 290,000) | AID 2451 | purified Giardia FBPA; also: potency is read from the fitted curve at half-maximal effect; % is scaled to controls: 0 for no effect and ±100 for the full control effect; nearly all actives have a fitted effect of over 55% in size
Target sequence (A8B2U2 whole entry, looked up): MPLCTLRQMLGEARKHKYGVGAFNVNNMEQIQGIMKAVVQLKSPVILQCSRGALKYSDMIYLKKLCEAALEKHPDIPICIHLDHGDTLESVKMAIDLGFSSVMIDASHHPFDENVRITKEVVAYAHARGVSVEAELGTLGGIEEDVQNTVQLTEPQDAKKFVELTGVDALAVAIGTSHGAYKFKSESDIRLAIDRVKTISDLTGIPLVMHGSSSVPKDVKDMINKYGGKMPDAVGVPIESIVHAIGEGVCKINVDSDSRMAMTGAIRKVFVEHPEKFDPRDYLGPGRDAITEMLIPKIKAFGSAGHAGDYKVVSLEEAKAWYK
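40 nM FBPA preincubated 10 min at RT with compound (up to 57.5 uM final), then substrate plus GAPDH/TPI/NAD/arsenate coupling and diaphorase/resazurin added. Fluorescence read after 20 min at RT, 525/598 nm.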
Starred values were filed as active, the others as inactive; [ ] = dose if it differs, or a comment. Shown are actives, neighbours in structure and some others; about 21% of the full set was active somewhere. Unless noted, calls follow the shape of the dose curve; as a rule, active = well fitted curve in the direction sought with a large enough effect; inconclusive = small, poorly fitted or top-dose-only effect, or another doubt; inactive = no such curve, though single readings can be large; an effect the other way counts as inactive or inconclusive.

CC(C)(C)CNc1nc(C#N)nc(Nc2ccccc2)n1 was read as FBPA Giardia inh -6.0%.
Screening COc1ccccc1Nc1ccc(S(=O)(=O)N2CCCCC2)cc1[N+](=O)[O-] returned Pf growth 96h inconclusive, NS1 inh 1.4%, CHX counter -2.5, Pf growth 48h inconclusive, Shiga inhibitor -9.9 and FBPA Giardia inh 3.0%.
`Cn1c(=O)c(/C=C/c2ccc(F)cc2)nc2ccccc21` gave Pf growth 96h -4.5%, NS1 inh -1.5%, CHX counter 35.6*, Pf growth 48h inconclusive, Shiga inhibitor 75.0* and FBPA Giardia inh -4.6%.
`CCOC(=O)c1cccnc1SCC(=O)N(CC)c1cccc(C)c1` gave Pf growth 96h 11.7µM*, NS1 inh -50.8%, CHX counter -6.8, Shiga inhibitor -10.5 and FBPA Giardia inh 3.1%.
`N#Cc1c(N(CC(=O)O)CC(=O)O)sc(C(=O)O)c1CC(=O)O` gave Pf growth 96h -13.0% and Pf growth 48h -1.1%.
Screening c1ccn2cc(CSc3nnc4ccccn34)nc2c1 returned Pf growth 96h -13.9%, NS1 inh 2.0%, CHX counter 56.9*, Shiga inhibitor 119.7* and FBPA Giardia inh -0.6%.
Screening CN(C)S(=O)(=O)c1cccc(NC(=S)NCCCn2ccnc2)c1 returned Pf growth 96h -5.1%, CHX counter 0.6, Pf growth 48h 4.3%, Shiga inhibitor -3.9 and FBPA Giardia inh 0.4%.
`Cc1nc2cc(NCc3cc([N+](=O)[O-])ccc3O)ccc2n1Cc1ccccc1` gave Pf growth 96h 321.7%, CHX counter 1.9, Pf growth 48h inconclusive, Shiga inhibitor 32.5 and FBPA Giardia inh -11.4%.
`COC(=O)[C@H](CCCN=C(N)N)NC(=O)CCCc1c(-c2ccccc2)[nH]c2c(F)cc(F)cc12` gave CHX counter -2.1, Shiga inhibitor 1.5 and FBPA Giardia inh -0.1%.
O=C(NC(=S)NC(CO)c1ccccc1)c1ccc(F)cc1 (stereo not given) was read as Pf growth 96h 0.0%, NS1 inh inconclusive, CHX counter 1.2, Pf growth 48h 0.9%, Shiga inhibitor -4.3 and FBPA Giardia inh -9.5%.
O=S(=O)(c1ccccc1F)N1CCN(Cc2cc3c(cc2Br)OCCO3)CC1 was read as Pf growth 96h 8.28µM* and Pf growth 48h inconclusive.
`Cn1c(NC(=O)c2cccnc2)nc2ccccc21` gave Pf growth 96h 16.5%, NS1 inh 1.3%, CHX counter 37.9*, Pf growth 48h inconclusive, Shiga inhibitor active and FBPA Giardia inh 5.9%.
For Oc1ccc(COC2CCCC2)c2cccnc12 the results were Pf growth 96h 8.28µM* and Pf growth 48h 1.31µM*.
For O=C1C(CCC(O)c2ccc(F)cc2)C(c2ccc(O)cc2)N1c1ccc(F)cc1 (stereo not given) the results were Pf growth 96h -2.5%, Pf growth 48h -7.8% and FBPA Giardia inh -4.9%.
CCc1sc(NC(C)=O)nc1-c1ccccc1 was read as Pf growth 96h inconclusive, NS1 inh -36.9%, CHX counter -0.6, Pf growth 48h 22.5%, Shiga inhibitor -1.9 and FBPA Giardia inh 2.9%.
`O=C1C(Cl)=C(N2CCCCC2)C(=O)C(Cl)=C1c1cnc(N2CCCCC2)s1` gave Pf growth 96h -6.4%, NS1 inh 0.4%, CHX counter -3.0, Pf growth 48h 10.4µM*, Shiga inhibitor 12.5 and FBPA Giardia inh 7.06µM*.
`COc1ccc(C)cc1NC(=O)C1CCN(S(=O)(=O)c2cccs2)CC1` gave Pf growth 96h inconclusive, NS1 inh 12.8%, CHX counter -2.1, Pf growth 48h -11.2%, Shiga inhibitor 6.6 and FBPA Giardia inh 4.3%.
`COc1cccc(-c2n[nH]c3c2CCC3)c1` gave Pf growth 96h 94.9%, CHX counter 21.6*, Pf growth 48h inconclusive, Shiga inhibitor 52.5 and FBPA Giardia inh 1.5%.
COc1cc2c(-c3ccc(O)cc3)nc3c(c(C)nn3-c3ccccc3)c2cc1OC was read as Pf growth 96h 33.8%, NS1 inh 1.2%, CHX counter -1.3, Pf growth 48h 14.7µM*, Shiga inhibitor -18.5 and FBPA Giardia inh -8.3%.
O=C(COc1ccc(/C=N/NC(=O)c2ccncc2)cc1)Nc1cccc([N+](=O)[O-])c1 was read as Pf growth 96h inconclusive, NS1 inh 5.4%, CHX counter 11.9, Pf growth 48h -1.9%, Shiga inhibitor 25.3 and FBPA Giardia inh 2.2%.
`N#Cc1cccc(NC(=O)c2ccccc2C(=O)O)c1` gave Pf growth 96h 7.7%, NS1 inh 8.1%, CHX counter 2.9, Pf growth 48h 20.1%, Shiga inhibitor -17.1 and FBPA Giardia inh 1.8%.
Cc1cc(C(=O)CSc2nnc(C3CC3)n2C2CC2)c(C)n1C(C)C was read as Pf growth 96h -21.6% and Pf growth 48h inconclusive.
For Cc1cc(C(=O)COC(=O)c2ccc3c(c2)OCO3)c(C)n1CC1CCCO1 (stereo not given) the results were Pf growth 96h 331.4%, NS1 inh -0.8%, CHX counter 40.4*, Pf growth 48h 280.5%, Shiga inhibitor 147.3* and FBPA Giardia inh -3.6%.
Screening CCc1ccc(NC(=O)CSc2nc3ccsc3c(=O)n2CCC(=O)O)cc1 returned Pf growth 96h 7.38µM*, NS1 inh 18.6%, CHX counter 6.0, Pf growth 48h 11.5% and Shiga inhibitor -9.6.
`N[C@@]1(C(=O)O)CCC[C@@H]1C(=O)O` gave NS1 inh -0.7%.
`CC(=O)N(CCC(c1ccccc1)c1ccco1)Cc1cccs1` (stereo not given) gave Pf growth 96h 1.4%, NS1 inh 5.7%, CHX counter -2.2, Pf growth 48h 48.2%, Shiga inhibitor -4.1 and FBPA Giardia inh 15.2%.
For COc1ccc(COC(=O)N/N=C2/C[C@@H](O)[C@@H](O)[C@@H]3[C@@H]4C(=O)N(C(C)(C)C)C(=O)[C@H]4CC[C@H]23)cc1 the results were FBPA Giardia inh -1.2%[12.9 µM].
